From PubChem BioAssay come the findings set out here.

By remaining activity is commonly meant the signal under treatment as a percentage of the control signal. In general, AC50 refers to the concentration at which the activity in the assay is half-maximal. By IC50 is commonly meant the point on the concentration scale where inhibition reaches its midpoint.

A short description of experiment [1]: reducers of polyQ inclusions in PC12 cells, cell-based, NGF-treated PC12, GFPQ80 (AID 1614).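 Also: lower means fewer inclusions and 0 means no inclusions at all.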 The following applies: PC12 NGF-treated GFP-polyQ80 inclusion reduction.
The test system of experiment [2] is Aerobactin synthetase IucA (Klebsiella pneumoniae). Kind of experiment: IucA aerobactin synthetase inhibitors, biochemical, Tocris library, absorbance (AID 1345561; call rule not given here;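 also: 100% = enzyme without compound and 0% = no enzyme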). The following applies: purified IucA enzyme assay, absorbance (OD) read-out; stronger effect = lower value;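 tested at 8 µM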.
The nature of experiment [3]: growth inhibition of DIPG glioma cells, dose response, cell-based, SU-DIPG-XVII, MIPE5.0, CellTiter-Glo, qHTS (AID 1347060).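 As to AC50: cells exposed to compound for 48 hours before viability readout.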 Conditions: SU-DIPG-XVII viability, CellTiter-Glo ATP luminescence.
Experiment [4] is described as follows: growth inhibition of DIPG glioma cells, dose response, cell-based, SU-DIPG-XIII, MIPE5.0, CellTiter-Glo, qHTS (AID 1347064; cut-off not given, nearly all actives have AC50 up to about 23 µM;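 as to AC50: cells exposed to compound for 48 hours before the viability read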). The following applies: SU-DIPG-XIII viability, CellTiter-Glo ATP luminescence.
Experiment [5] deals with ATP-dependent translocase ABCB1 (Homo sapiens) (UniProt P08183). Description: MDR1 (ABCB1) efflux transporter inhibition, cell-based (AID 377; in the data active = fluorescence slope change above about 50%). The following applies: MDR1-expressing cells, fluorescent substrate accumulation slope; stronger effect = higher value; concentration not given here.
The nature of experiment [6]: inhibitors of Cryptococcus chitosan production, flow cytometry, Cibacron Brilliant Red staining (AID 1347148; call rule not given here;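 also: compound exposure lasted three days at 37 degrees C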). The following applies: Cryptococcus neoformans chitosan, stronger effect = lower value; at 10 µM unless noted.
Experiment [7] in a line: modifiers of HSF1 nuclear foci, imaging, Selleck Cancer Library (AID 1347162; in the data active = plate-normalised HSF1 focus index below about 0.46). Conditions: human cells, at 10 µM; SSMD: measured here: HSF1 foci SSMD mean; cell count: measured here: cell number; plate-normalised HSF1 focus index: stronger effect = lower value.
Experiment [8] can be described thus: JHH-DIPG-1 glioma cell viability, MIPE5.0 library, CellTiter-Glo luminescence, qHTS (AID 1347067).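 Also: cells exposed to compound for 48 hours before readout.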 Conditions: JHH-DIPG-1 glioma viability, CellTiter-Glo ATP luminescence. On the technique in general: ATP-based viability assays read luminescence as a measure of living cells.
The nature of experiment [9]: SU-DIPG-XXV glioma cell viability, MIPE5.0 library, qHTS (AID 1347068; cut-off not given, nearly all actives have IC50 up to about 30 µM;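 as to IC50: cells exposed to compound for 48 hours before viability readout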).
Experiment [10] can be described thus: viability loss in pontine glioma line – cell-based, SU-DIPG-XXV, MIPE5.0, CellTiter-Glo, qHTS, dose response (AID 1347065).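 Also: cells exposed to compound for 48 hours before ATP readout.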 The following applies: CellTiter-Glo ATP luminescence.

Inconclusive results are not listed. The source made the active and inactive calls. Unless noted, the limit is not given here; nearly all actives have AC50 up to about 26 µM.

Sequence of ATP-dependent translocase ABCB1 (Homo sapiens) (P08183 whole entry, looked up): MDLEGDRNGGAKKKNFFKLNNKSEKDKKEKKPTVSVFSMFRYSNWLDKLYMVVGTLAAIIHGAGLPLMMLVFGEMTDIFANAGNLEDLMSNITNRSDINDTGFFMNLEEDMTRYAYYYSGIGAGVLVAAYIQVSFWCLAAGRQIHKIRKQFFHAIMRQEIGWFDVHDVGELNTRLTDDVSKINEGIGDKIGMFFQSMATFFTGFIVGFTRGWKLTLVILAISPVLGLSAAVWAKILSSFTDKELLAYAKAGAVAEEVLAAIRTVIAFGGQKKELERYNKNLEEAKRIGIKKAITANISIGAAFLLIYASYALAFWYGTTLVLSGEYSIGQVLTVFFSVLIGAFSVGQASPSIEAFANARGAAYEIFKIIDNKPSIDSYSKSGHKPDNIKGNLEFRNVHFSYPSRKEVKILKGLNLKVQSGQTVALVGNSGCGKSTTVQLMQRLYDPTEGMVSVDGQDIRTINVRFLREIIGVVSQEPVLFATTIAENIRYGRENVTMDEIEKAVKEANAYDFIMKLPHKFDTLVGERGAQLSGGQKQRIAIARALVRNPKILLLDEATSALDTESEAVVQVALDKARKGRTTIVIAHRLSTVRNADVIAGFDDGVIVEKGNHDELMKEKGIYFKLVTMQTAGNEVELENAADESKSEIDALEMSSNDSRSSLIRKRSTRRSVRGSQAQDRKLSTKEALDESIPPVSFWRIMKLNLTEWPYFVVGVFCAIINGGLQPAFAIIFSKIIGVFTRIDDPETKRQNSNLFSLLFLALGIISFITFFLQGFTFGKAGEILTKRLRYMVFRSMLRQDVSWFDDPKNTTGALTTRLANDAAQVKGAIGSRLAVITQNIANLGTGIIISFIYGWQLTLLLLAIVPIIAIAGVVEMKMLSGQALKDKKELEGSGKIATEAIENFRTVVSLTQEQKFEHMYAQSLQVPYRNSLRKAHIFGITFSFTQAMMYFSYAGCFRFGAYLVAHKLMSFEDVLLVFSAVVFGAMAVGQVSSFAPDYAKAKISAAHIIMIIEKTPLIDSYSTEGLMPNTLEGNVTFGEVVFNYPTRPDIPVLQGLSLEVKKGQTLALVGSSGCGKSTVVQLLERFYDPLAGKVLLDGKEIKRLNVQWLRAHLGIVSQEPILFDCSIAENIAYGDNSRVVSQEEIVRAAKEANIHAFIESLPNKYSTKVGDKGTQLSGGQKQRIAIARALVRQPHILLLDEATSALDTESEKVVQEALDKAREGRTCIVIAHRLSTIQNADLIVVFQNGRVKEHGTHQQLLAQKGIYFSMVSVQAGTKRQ

Turning to `O=c1cc(-c2ccc(O)cc2)oc2cc(O)cc(O)c12`, the inclusion score in [1] was 1.5. The remaining activity in experiment [2] was 107% (inactive). In addition, the AC50 in experiment [3] and in experiment [4] was 16.6 µM (active) each time.

Consider `CN1C[C@H](C(=O)N[C@]2(C)O[C@@]3(O)[C@@H]4CCCN4C(=O)[C@H](Cc4ccccc4)N3C2=O)C[C@@H]2c3cccc4[nH]cc(c34)C[C@H]21`, for which the fluorescence slope change in experiment [5] was 122% (active). For the same molecule, the remaining activity in [2] is 86.1% (inactive).

Molecule `COc1c(C)c2c(c(O)c1C/C=C(\C)CCC(=O)O)C(=O)OC2` displayed an inclusion score in experiment [1] of 1. Besides, in [2], the remaining activity is 113% (inactive). In experiment [3], the AC50 was 0.742 µM (active). In addition, the fold fluorescence in experiment [6] is 7.43 [at 156.1 µM] (inactive). Further, in experiment [7], the SSMD was -0.56, the cell count is 7660 and the plate-normalised HSF1 focus index is 0.964 (inactive).

In the case of `CCCCOc1cc(CC2CNC(=O)N2)ccc1OC` (stereo not given), the remaining activity in [2] was 104% (inactive).

As to `COc1cc(CNC(=O)CCCC/C=C/C(C)C)ccc1O`, the remaining activity in experiment [2] was 122% (inactive). Moreover, the call in [3], in experiment [8] and in experiment [9] was inactive. For the same molecule, the fold fluorescence in experiment [6] is 7.26 [at 163.7 µM] (inactive).

As to `CC/C(=C(\c1ccccc1)c1ccc(OCCN(C)C)cc1)c1ccccc1`, in experiment [5], the fluorescence slope change is 142% (active). Besides, the remaining activity in experiment [2] was 79.2% (inactive). Besides, the AC50 was 17.1 µM (active) in experiment [3], 13.5 µM (active) in experiment [4], 19.1 µM (active) in experiment [10] and 21.5 µM (active) in [8]. Besides, the IC50 in experiment [9] is 17.1 µM (active). In experiment [6], the fold fluorescence was 8.26 [at 134.6 µM] (inactive). In [7], the SSMD is -8.19. The cell count in experiment [7] turned out to be 3320. In addition, the plate-normalised HSF1 focus index in experiment [7] is 0.591 (inactive).

On to `NCCc1cnc[nH]1`, for which the inclusion score in experiment [1] was 2. In addition, the remaining activity in experiment [2] is 107% (inactive). Moreover, the call in experiment [3], in [4], in experiment [10], in experiment [8] and in [9] was inactive. In addition, the fold fluorescence in experiment [6] was 5.22 [at 449.9 µM] (inactive).

`O=c1cc(-c2ccccc2)oc2cc(O)c(O)c(O)c12`: the remaining activity in experiment [2] is 119% (inactive).

`CC[C@H]1OC(=O)[C@H](C)[C@@H](O[C@H]2C[C@@](C)(OC)[C@@H](O)[C@H](C)O2)[C@H](C)[C@@H](O[C@@H]2O[C@H](C)C[C@H](N(C)C)[C@H]2O)[C@](C)(O)C[C@@H](C)/C(=N\OCOCCOC)[C@H](C)[C@@H](O)[C@]1(C)O`: in experiment [1], the inclusion score was 2.

Turning to `O=C(CCc1ccc(O)cc1)c1c(O)cc(O)cc1O`, the molecule was classed as inactive in experiment [3], in [4], in [10], in [8] and in experiment [9]. This molecule also registered an SSMD in [7] of 2.09. Moreover, the cell count in experiment [7] was determined as 7280. Moreover, the plate-normalised HSF1 focus index in experiment [7] is 1.13 (inactive).

As for `O=C(/C=C/c1ccc(O)cc1)c1ccc(O)cc1O`, the molecule was classed as inactive in [3].

`O=C(CCc1ccc(O)cc1)c1c(O)cc(O)cc1O[C@@H]1O[C@H](CO)[C@@H](O)[C@H](O)[C@H]1O`: the molecule was called inactive in experiment [4], in experiment [10] and in experiment [9].

As to `c1coc(CNc2ncnc3nc[nH]c23)c1`, the fluorescence slope change in experiment [5] was 8.8% (inactive). For the same molecule, the inclusion score in experiment [1] came to 2. The outcome in experiment [3], in experiment [4], in experiment [10], in experiment [8] and in experiment [9] was inactive.

In experiment [1], `CN1C2CCC1CC(OC(=O)C(CO)c1ccccc1)C2` (stereo not given) registered an inclusion score of 2. Also, the molecule was classed as inactive in experiment [4], in experiment [10] and in [9].

Take `NC[C@H]1O[C@H](O[C@H]2[C@H](O)[C@@H](O[C@H]3O[C@H](CO)[C@@H](O)[C@H](N)[C@H]3O)[C@H](N)C[C@@H]2N)[C@H](N)C[C@@H]1O`: the molecule was classed as inactive in experiment [3], in experiment [4], in [8] and in experiment [9].

On to `OCc1ccccc1O[C@@H]1O[C@H](CO)[C@@H](O)[C@H](O)[C@H]1O`, for which the inclusion score in [1] is 2. The result in experiment [3], in experiment [4], in experiment [8] and in experiment [9] was inactive.

`O=c1cc(-c2ccccc2)oc2cc(O)cc(O)c12`: in [10], the AC50 is 20.9 µM (active). The result in experiment [8] was inactive.

For the molecule `Cc1cc(O)c2c(c1)C(=O)c1cc(O)cc(O)c1C2=O`, the result in [4] was inactive.
